# According to PubChem BioAssay AID1845225 (National Center for Advancing Translational Sciences (NCATS), 2023):
# Results filed as inconclusive are left out. Activity calls are given as the source filed them. The call rests on the fitted dose curve; in most records, active means well fitted curve in the direction sought with a large enough effect; inconclusive means small, poorly fitted or top-dose-only effect, or effect the other way, or another doubt; inactive means no such curve, though single readings can be large or run the other way.
# Experiment: Confirmatory redox qHTS assay for identification of artifact compounds.
# Details: Amplex Red/HRP redox cycling with DTT, fluorescence; series mostly up to 39 µM
# Excerpt: PI: Alexander Tropsha Ph.D. UNC Eshelman School of Pharmacy University of North Carolina, Chapel Hill, North Carolina Hits from high-throughput screening (HTS) of chemical libraries are often false positives due to their interference with the assay detection technology. In response to this problem, we generated the largest publicly available library of chemical liabilities and developed a free webtool to predict HTS artifacts, both of which are described herein. More specifically, we generated, curated, and integrated HTS datasets for thiol reactivity, redox activity, and luciferase (firefly and nano) activity. Using these curated datasets, we developed and validated several Quantitative Structure-Interference Relationship (QSIR) models to predict nuisance behavior. […] These models were employed for virtual profiling of the National Center for Advancing Translational Science's (NCATS) in-house library, and 256 compounds for each assay were selected for the experimental validation of nuisance behavior. The BA for these external predictions ranged from 58 to 78% for compounds within the applicability domains of the models. […] The models developed in this study, along with aggregation models previously developed by our group (SCAM Detective) were implemented in "Liability Predictor," an online tool which may be used as part of chemical library design or for triaging HTS hits. Both the models and the curated datasets are publicly available at https://liability.mml.unc.edu/.
# PROTOCOL TABLE SEQUENCE No. (e.g., 1, 2, 3, etc.); […] (e.g., Cells, Incubation, Reagent, etc.); VALUE; DESCRIPTION. 1; Reagent; 3 uL; Amplex Red and HRP mixture. 2; Compounds and control; 16 nL; Kalypsis pin tool (Wako USA) equipped with a 1536-well pin head. 3; Incubation; 15 min. 4; Reagent; 1 uL; […]. 5; Incubation; 30 min. 6; Detection; Fluorescence, ViewLux microplate reader, 525 nm excitation, 598 nm emission. NOTES (numbers refer to Sequence numbers above) 1. 3 uL of a mixture containing Amplex Red (25 uM final concentration) and horseradish peroxidase (HRP; 250 mU/mL final concentration) in assay buffer (HBSS) was dispensed into all wells of a 1536-well assay plate (solid-bottom black plate; Greiner Bio One, Monroe, NC). 2. […] 3. 15 min. incubation at room temperature protected from light. 4. 1 uL of DTT (prepared fresh; final concentration 250 uM) was dispensed for a final assay volume of 4 uL. 5. Plates were centrifuged (121xg, 15 seconds) and incubated for 30 minutes at room temperature protected from light. 6. Samples were read for fluorescence (Ex/Em = 525(20)/598(25) nm) on a ViewLux CCD imager (PerkinElmer). Data were normalized to DMSO (0% activity) and DA3003 (10 uM final concentration; 100% activity) and the resulting percent inhibition data were fitted to a 4-parameter Hill equation using NCATS in-house software.
row,SMILES,outcome
1,CCOc1ccc(CCNC(=O)c2cc3ccccc3n2CCN2CCOCC2)cc1OCC,inactive
2,Oc1cccc[c]1[Hg][Cl],inactive
3,CSc1nc(NC(C)C)nc(NC(C)C)n1,inactive
4,Cc1ccc(C(C)C)c(OCC(=O)N2CCN(CCc3ccncc3)CC2)c1,inactive
5,Cn1c(=O)n(C)c2cc(CNCCc3ccccc3)ccc21,inactive
6,CCCOC(=O)c1ccccc1C(=O)OCCC,inactive
7,Clc1ccc(C(Cl)(Cl)Cl)cc1Cl,inactive
